# Data from PubChem BioAssay AID624377 (The Scripps Research Institute Molecular Screening Center, 2012).
# Hit rate of the full screen: of about 360,000 compounds, about 680 (0.19%) were called active. Only a selection was taken, and actives are over-represented in it overall. Unmarked numbers belong to inactive results. Rule as the data show it: active = inhibition above about 25%; inactive = the rest.
# Target: Arf-GAP with SH3 domain, ANK repeat and PH domain-containing protein 1 (Homo sapiens) (UniProt Q9ULH1)
# Sequence (Q9ULH1 325-724 limits assumed): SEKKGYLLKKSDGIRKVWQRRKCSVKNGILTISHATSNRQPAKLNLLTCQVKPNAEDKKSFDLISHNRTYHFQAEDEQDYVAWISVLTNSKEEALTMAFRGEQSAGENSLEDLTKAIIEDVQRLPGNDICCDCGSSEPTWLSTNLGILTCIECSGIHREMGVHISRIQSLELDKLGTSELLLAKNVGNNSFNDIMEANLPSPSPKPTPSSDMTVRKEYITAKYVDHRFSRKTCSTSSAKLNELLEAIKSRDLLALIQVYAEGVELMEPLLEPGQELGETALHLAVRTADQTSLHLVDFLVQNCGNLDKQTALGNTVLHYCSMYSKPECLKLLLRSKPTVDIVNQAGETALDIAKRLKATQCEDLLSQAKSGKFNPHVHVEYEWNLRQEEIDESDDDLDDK
# Assay: blockers of ASAP1-stimulated ARF1 GTP hydrolysis – biochemical, fluorescence polarization, primary screen (AID 624377);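 also: 0% = vehicle with enzyme and substrate and 100% = no enzyme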
# Conditions: GDP FP detection, at 16.5 µM, active compounds read high
row,Structure (SMILES),inhibition
1,O=S1(=O)c2ccc(Br)cc2-n2nncc2CN1Cc1cccc(Cl)c1,-4.19%
2,O=C(NN=Cc1ccco1)C(=O)Nc1ccc(Cl)c([N+](=O)[O-])c1,3.05%
3,COC(=O)c1c(-c2ccc(OC)cc2)c2c(c3c4ccccc4n(S(=O)(=O)c4ccc(C)cc4)c13)C(=O)N(C)C2,5.81%
4,CCN1CCCC1CNC(=O)c1ccc2c(c1)NC(=O)/C(=C\c1ccccc1F)S2 (centres undefined),-12.3%
5,O=C(O)c1cccnc1Sc1ncnc2sc3c(c12)CCC3,8.49%
6,N#Cc1cc([N+](=O)[O-])ccc1Oc1cccc(/C=N/NC(=O)c2ccc(Cl)cc2)c1,25.2% (active)
7,CC(C)C[C@H](NC(=O)CC1CCCC1)C(=O)N1CCC[C@H]1C(=O)NCc1ccccc1,-6.9%
8,COc1ccc(C(CNC(=O)c2cccc(S(=O)(=O)Nc3ccccc3Cl)c2)N2CCOCC2)cc1 (centres undefined),26.3% (active)
9,CCCCCCCCN1C(=O)[C@@H](CC(=O)NCc2ccc(C)o2)C[C@@]2(C(=O)OC)C1=C[C@H](C(C)(C)C)O[C@@H]2C,-18.4%
10,C=CCNc1nc(N)c(C(=C(C#N)C#N)c2ccccc2)s1,29.1% (active)
11,Cc1ccc2nc(SCC(=O)N3CC(C)OC(C)C3)nc(=O)n2c1 (centres undefined),40.7% (active)
12,Brc1ccc(COCCc2cn(Cc3ccccc3)c3ccccc23)cc1,-1.81%
13,O=C(NCc1ccccc1)[C@H]1CCCN1C(=O)[C@H]1CCCN1C(=O)N1CCOCC1,11.6%
14,O=c1[nH]c(-c2ccccc2)cn1C1CCN(Cc2ccc(-c3nc4ccc(F)cc4nc3-c3ccccc3)cc2)CC1,6.64%
15,COCc1[nH]nc2c1C(c1ccccc1)N(c1ccccc1)C2=O (centres undefined),-1.83%
16,O=C(NCc1ccccc1)[C@@H]1CCCN1C(=O)[C@@H](NS(=O)(=O)c1ccc(F)cc1F)C1CCCCC1,-1.92%
17,CN1C(=O)C(Br)(Br)CC1c1cccnc1 (centres undefined),2.71%
18,CCCCCCCCN1C(=O)[C@@H](CC(=O)NCc2ccccc2)C[C@@]2(C(=O)OC)C1=C[C@H](C(C)(C)C)O[C@@H]2C,4.65%
19,O=C(NC1=CC(=O)c2ccccc2C1=O)c1ccccc1,26.4% (active)
20,CC(=O)Nc1cc(-c2ccc(N3CCN(C)CC3)cc2)cn2c(-c3cccc(C(=O)N(C)C)c3)cnc12,40.6% (active)
21,Cc1[nH]nc2c1C(c1ccc(Br)cc1)NC2=O (centres undefined),13.4%
22,COc1ccc(NC(=O)CSc2nnnn2-c2cccc(OC)c2)cc1,3.21%
23,CN[C@H]1C[C@H]2c3[nH]c4c(-c5ccccc5)cccc4c3CCN2C(=O)[C@H]1[C@H](C)O,-4.1%
24,C[C@@H](CN1C2=NC[C@@H](Cc3ccccc3)N2C[C@H]1Cc1ccc(O)cc1)NC(=O)CCC1CCCCC1,-1.15%
25,COc1ccc(-n2nnnc2SCC(=O)c2ccc(OC)c(OC)c2)cc1,27.3% (active)

row,Structure (SMILES),inhibition
1,CCn1c2ccccc2c2cc(NC(=O)C/C(C)=N/NC(=O)c3ccccc3N)ccc21,27% (active)
2,COC(=O)Cc1nnn2c1[C@H](C)[C@H](c1ccccc1[N+](=O)[O-])OCC2,5.28%
3,COc1ccc(S(=O)(=O)Nc2ccc3c(c2)C(=O)N([C@H](C)CO)C[C@H](C)[C@@H](CN(C)C)OCCCC[C@H](C)O3)cc1,-2.07%
4,CCN1CCN(CCNC(=O)c2ccc3c(c2)NC(=O)/C(=C\c2ccc(OC)c(OC)c2)S3)CC1,25.9% (active)
5,COC(=O)C1=C(C(=O)OC)C2C=C(C(C)C)C1C(=O)C2(C)O (centres undefined),-14.9%
6,O=C(C(=O)N1CCC(CNS(=O)(=O)Cc2ccccc2)CC1)c1cc2ccccc2o1,-10.9%
7,CC(=NNC(N)=O)c1ccc(Cl)c(-n2cccc2)c1,7.66%
8,Nc1ncnc2c1ncn2C1OC(CO)CC1O (centres undefined),3.34%
9,C[C@H]1[C@H](c2ccccc2)Oc2cc(Br)ccc2S(=O)(=O)N1Cc1cccc(F)c1,-15.2%
10,C#CCNc1ccc(C(=O)OCC)cc1,-6.34%
11,Cc1cc(NCCc2c[nH]c3ccccc23)ccc1Oc1cccnc1,6.6%
12,O=C1[C@@H](c2ccccc2)[C@@H](c2ccccc2)N1c1ccccc1,-13%
13,COC(=O)N1Cc2ccnnc2CC1c1ccccc1Br (centres undefined),7.59%
14,CCOc1cc(/C=N/NC(=O)c2ccncc2)cc(Br)c1O,-12.7%
15,COC(=O)c1cc2c(c3c4ccccc4n(S(=O)(=O)c4cccc(C)c4)c13)C(=O)N(Cc1ccccc1)C2,-7.05%
16,Cc1ccc2nc(-c3ccc(CN4CCC(n5cc(-c6ccccc6)[nH]c5=O)CC4)cc3)c(-c3ccccc3)nc2c1,9.24%
17,COC(=O)C1=C(C)N(Cc2ccc(C(F)(F)F)cc2)C(=NCc2ccccc2)NC1c1ccccc1C(F)(F)F (centres undefined),-2.57%
18,COC(=O)C1=C(C)NC(=S)NC1c1ccc(OC)cc1 (centres undefined),3.47%
19,OC(CCl)CCl,12.1%
20,COC(=O)C1=C(C)N(Cc2cccc(C(F)(F)F)c2)C(=NCc2ccccc2)NC1c1ccccc1C(F)(F)F (centres undefined),11.8%
21,COC(=O)c1ccc(NCC(=O)c2ccccc2)cc1,24.7% (active)
22,Cc1cc(N2CCN(C(=O)OC(C)(C)C)C[C@H]2C)ccc1N1CCN(Cc2ccccc2)[C@H](C)C1,0.89%
23,CCOC(=O)c1ccc(Nc2cc3ccccc3c(=O)[nH]2)cc1,29.1% (active)
24,COC(=O)C1=C(C)N(Cc2ccccc2C(F)(F)F)C(=NCC2CC2)NC1c1cccc(Cl)c1 (centres undefined),17.5%
25,Cc1ccc(C(=O)Nc2c(-c3ccccc3)[nH][nH]c2=O)cc1,-5.65%

row,Structure (SMILES),inhibition
1,CSc1ccc(Oc2cccc3c2S(=O)(=O)N([C@H](C)c2ccccc2)C[C@@H](COCc2ccccc2)O3)cc1C,0.74%
2,Nc1nc2c(ncn2[C@@H]2O[C@H](C(=O)N[C@@H](Cc3ccccc3)C(=O)NCc3ccccc3)[C@@H](O)[C@H]2O)c(=O)[nH]1,1.52%
3,C=CC[C@]12C[C@@]3(O[C@H](c4ccc(C(F)(F)F)cc4)N=C3C[C@H](c3ccc(OC)cc3)[C@H]1C)N(C1CCN(Cc3ccccc3)CC1)C2=O,5.12%
4,COC(=O)[C@H](CC(C)C)NS(=O)(=O)c1c(F)cccc1F,0.11%
5,Nc1ncnc2c1ncn2[C@@H]1O[C@H](C(=O)N[C@@H](CCc2ccccc2)C(=O)NCC(=O)N2CCOCC2)[C@@H](O)[C@H]1O,-8.44%
6,C=CC1=CCN(S(=O)(=O)C(C)(C)C)[C@@H]1CCO,-14.4%
7,CN1C(=O)C2CC(O)C(SC3CC4C(=O)N(C)C(=O)C4CC3O)CC2C1=O (centres undefined),-4.75%
8,CN(C)C(=O)N1CCN(C(=O)[C@@H](Cc2ccccc2)NC(=O)[C@H]2O[C@@H](n3ccc(N)nc3=O)[C@H](O)[C@@H]2O)CC1,-4.92%
9,COc1cccc(NC(=O)N(C)C[C@@H]2OCc3cn(nn3)CCCC(=O)N([C@@H](C)CO)C[C@H]2C)c1,-14.2%
10,CCCN1C(=O)c2[nH]nc(-c3ccccc3)c2C1c1ccccc1 (centres undefined),0.41%
11,OC(c1ccccc1)(c1ccccc1)C1CCN(CCCOc2ccc(-c3ccsc3)cc2)CC1,13.7%
12,CCOc1ccccc1C(=O)N1CCC[C@@H]1C(=O)N1CCC[C@H]1C(=O)NCc1ccccc1,-4.19%
13,O=C(NS(=O)(=O)c1cccs1)[C@H]1O[C@@H](n2ccc(=O)[nH]c2=O)[C@H](O)[C@@H]1O,-0.42%
14,CC1(C)OC(=O)C2=C(CC(CCc3ccccc3)OC2c2ccc(Cl)cc2)O1 (centres undefined),0.87%
15,Cc1ccc2nc(SCC(=O)Nc3cccc4ccccc34)nc(=O)n2c1,16.5%
16,C[C@@H]1CN([C@H](C)CO)C(=O)CCCn2cc(nn2)CO[C@H]1CN(C)C(=O)Nc1ccc(N2CCCCC2)cc1,-5.8%
17,C=CCN=C1NC(c2ccccc2)C(C(=O)OC)=C(C)N1Cc1ccc(C(F)(F)F)cc1 (centres undefined),9.79%
18,Nc1[nH]c(C(=O)c2ccccc2)c(-c2ccc(Cl)cc2Cl)c1C(=O)c1ccccc1,1.42%
19,Cc1cccc(-n2ncc(Cl)c(Cl)c2=O)c1,24.7% (active)
20,O=S(=O)(NCc1ccccc1)c1ccc(S(=O)(=O)N2CCCC2)cc1,16.8%
21,CCCCNc1cccc2c1S(=O)(=O)N[C@@H](C)CO2,5.97%
22,Cc1noc(C)c1NC(=O)Nc1ccc2c(c1)C(=O)N([C@H](C)CO)C[C@H](C)[C@H](CN(C)Cc1ccncc1)OCCCC[C@@H](C)O2,3.29%
23,COC(=O)[C@]12C[C@H](CC(=O)NCc3ccc(C)o3)C(=O)N(CCC3=CCCCC3)C1=C[C@H](C(C)(C)C)O[C@@H]2C,-6.9%
24,Cc1[nH]c2ccccc2c1CC(=O)Nc1ccc(Nc2cccnc2)c(-c2cccc(Cl)c2)c1,23.9%
